Assay results reported in PubChem BioAssay.
Inconclusive results are not listed. For part of these data: Measured potencies and affinities stand elsewhere. Calls of active or inactive are those of the source. Unless noted, the rule behind the calls is not given here.

Tests used:
[1] = target: ATP-dependent translocase ABCB1 (Homo sapiens) (UniProt P08183); experiment: P-glycoprotein substrate transport blockade – cell-based (AID 377; in the data active = fluorescence slope change above about 50%); conditions: MDR1-expressing cells, fluorescent substrate accumulation slope; stronger effect = higher value; concentration not given here
[2] = blockers of polyQ-driven CASP3 activation – cell-based (AID 1583); conditions: polyglutamine-induced caspase-3 activation, cell assay; stronger effect = higher value;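 tested at 10 µM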
[3] = restoration of touch response, mutant HTT neurons – whole organism, C. elegans mechanosensory neurons, N-terminal huntingtin (AID 1599); conditions: C. elegans polyQ-huntingtin mechanosensory neurons, stronger effect = higher value
[4] = glutamate transport activators, MN-1 cells, MN-1 cell line (AID 1612); conditions: MN-1 motor neuron cells, stronger effect = higher value;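 note: tested at 1 µM final; 0% = mean of DMSO vehicle wells on each plate; positive means more glutamate uptake than control and negative means less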
[5] = GFP-Q80 aggregate reduction, neuronal-like cells, cell-based, NGF-treated PC12, GFPQ80 (AID 1614); conditions: PC12 NGF-treated GFP-polyQ80 inclusion reduction;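 note: lower means fewer inclusions and 0 means no inclusions at all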
[6] = 75Q-TubH aggregate inhibition, S. cerevisiae, yeast (AID 1616); conditions: S. cerevisiae 75Q-TubH polyglutamine aggregation suppression; stronger effect = higher value
[7] = compounds altering circadian rhythm period length – cell-based, LOPAC library, luminescence reporter (AID 2774); conditions: circadian reporter cells, at 7 µM, actives lie on both sides;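 note: values are relative to mean of DMSO wells on each plate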
[8] = compounds altering viability of human ES cells (AID 493140); conditions: human embryonic stem cell survival screen; stronger effect = higher value;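 note: cells exposed to compounds for four days before counting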
[9] = tested on: Hepatitis C virus NS3 helicase; experiment: blockers of NS3h binding to ssDNA – biochemical, fluorescence polarization, LOPAC1280 library, primary screen (AID 687035; in the data active = inhibition above about 37%); conditions: Purified HCV NS3 helicase, Cy5-dT15 ssDNA binding fluorescence polarization; stronger effect = higher value; concentration not given here
[10] = compounds altering Cy5-DNA-NS3h complex signal – biochemical, LOPAC1280, artefact control for HCV NS3 helicase inhibitor project (AID 687037); conditions: Cy5-DNA-NS3h complex fluorescence interference counterscreen
[11] = blockers of cellular phospholipid synthesis – cell-based, LOPAC library, screen 4, primary screen (AID 1347384); conditions: animal cells, phospholipid biosynthesis inhibition screen; at 10 µM
[12] = tested on: Aerobactin synthetase IucA (Klebsiella pneumoniae, hypervirulent); experiment: biochemical IucA inhibition screen of LOPAC library by absorbance (AID 1346212); conditions: IucA enzyme assay, absorbance (OD) readout; stronger effect = lower value;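 tested at 8 µM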;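 note: 100% = no compound wells and 0% = no enzyme wells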

ATP-dependent translocase ABCB1 (Homo sapiens), sequence (P08183 whole entry, looked up): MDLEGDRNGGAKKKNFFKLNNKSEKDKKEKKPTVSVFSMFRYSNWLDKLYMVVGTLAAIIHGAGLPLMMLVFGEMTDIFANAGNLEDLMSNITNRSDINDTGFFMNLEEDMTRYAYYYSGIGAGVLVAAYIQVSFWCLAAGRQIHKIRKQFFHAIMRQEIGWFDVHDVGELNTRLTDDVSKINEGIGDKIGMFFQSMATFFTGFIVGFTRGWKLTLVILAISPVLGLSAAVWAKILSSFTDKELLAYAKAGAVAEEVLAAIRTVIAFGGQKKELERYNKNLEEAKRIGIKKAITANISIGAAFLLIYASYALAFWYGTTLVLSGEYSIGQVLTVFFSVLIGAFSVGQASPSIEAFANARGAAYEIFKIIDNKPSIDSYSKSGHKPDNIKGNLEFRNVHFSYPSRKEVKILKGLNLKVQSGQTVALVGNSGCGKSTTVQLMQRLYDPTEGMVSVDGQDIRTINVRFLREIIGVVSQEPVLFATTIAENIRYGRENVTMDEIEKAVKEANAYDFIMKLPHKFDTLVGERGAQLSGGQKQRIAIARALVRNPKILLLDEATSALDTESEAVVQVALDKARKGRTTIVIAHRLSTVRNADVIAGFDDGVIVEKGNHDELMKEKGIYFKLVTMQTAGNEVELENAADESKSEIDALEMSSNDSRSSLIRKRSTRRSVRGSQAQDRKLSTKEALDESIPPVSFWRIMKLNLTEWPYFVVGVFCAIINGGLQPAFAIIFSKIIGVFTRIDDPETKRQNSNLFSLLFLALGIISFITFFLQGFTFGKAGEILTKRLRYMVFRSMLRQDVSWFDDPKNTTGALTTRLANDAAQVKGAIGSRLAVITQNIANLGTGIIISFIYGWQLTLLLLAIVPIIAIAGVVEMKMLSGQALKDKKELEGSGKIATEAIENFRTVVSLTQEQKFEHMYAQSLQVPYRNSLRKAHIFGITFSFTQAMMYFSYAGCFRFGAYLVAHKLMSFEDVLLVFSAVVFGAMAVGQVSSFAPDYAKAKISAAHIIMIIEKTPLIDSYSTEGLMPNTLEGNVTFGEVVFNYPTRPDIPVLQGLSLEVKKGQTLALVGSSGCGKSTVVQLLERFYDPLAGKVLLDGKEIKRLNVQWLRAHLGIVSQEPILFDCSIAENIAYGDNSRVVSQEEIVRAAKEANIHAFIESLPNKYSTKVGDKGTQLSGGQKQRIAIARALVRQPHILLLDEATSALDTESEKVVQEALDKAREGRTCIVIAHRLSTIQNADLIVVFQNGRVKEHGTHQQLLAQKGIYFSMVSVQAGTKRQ

**Q.** For `NCC(CC(=O)O)c1ccc(Cl)cc1` (stereo not drawn), which fluorescence slope change [1] is on record?
**A.** 76.7% (active)

**Q.** What about the inhibition [2] of the same molecule?
**A.** -4.56%

**Q.** And the rescue above control [3]?
**A.** 5.24

**Q.** And the glutamate uptake change [4]?
**A.** -15.4%

**Q.** And the inclusion score [5]?
**A.** 2

**Q.** What about the aggregation suppression score [6] of the same molecule?
**A.** 1.13

**Q.** And the period change [7]?
**A.** 0.145 h (inactive)

**Q.** And the survival [8]?
**A.** 9.17 (inactive)

**Q.** What about the inhibition [9] of the same molecule?
**A.** -1% (inactive)

**Q.** And the fluorescence ratio (interference) [10]?
**A.** 0.9 (inactive)

**Q.** What about the outcome [11] of the same molecule?
**A.** inactive

**Q.** Which results are given for `c1ccc2c(c1)sc1ccccc12`?
**A.** inhibition [2]: 11%; rescue above control [3]: 18.8; glutamate uptake change [4]: -0.7%; aggregation suppression score [6]: 0.0947

**Q.** For `O=[N+]([O-])O[C@H]1CO[C@H]2[C@@H]1OC[C@H]2O[N+](=O)[O-]`, which fluorescence slope change [1] is on record?
**A.** -12.8% (inactive)

**Q.** And the inhibition [2]?
**A.** 15%

**Q.** And the rescue above control [3]?
**A.** -2.31

**Q.** What about the glutamate uptake change [4] of the same molecule?
**A.** -15.4%

**Q.** What about the inclusion score [5] of the same molecule?
**A.** 1

**Q.** What about the aggregation suppression score [6] of the same molecule?
**A.** 1.27

**Q.** What about the survival [8] of the same molecule?
**A.** 6 (inactive)

**Q.** Which inhibition [2] does the source give for `Cc1cc(O)ccc1Cl` here?
**A.** 17.2%

**Q.** And the rescue above control [3]?
**A.** 2.39

**Q.** And the glutamate uptake change [4]?
**A.** -10.2%

**Q.** What about the inclusion score [5] of the same molecule?
**A.** 2

**Q.** And the aggregation suppression score [6]?
**A.** 0.639

**Q.** With `CC[n+]1c(-c2ccccc2)c2cc(N)ccc2c2ccc(N)cc21` as the molecule, how does the inhibition [2] read?
**A.** 24.8%

**Q.** What about the rescue above control [3] of the same molecule?
**A.** 0

**Q.** And the glutamate uptake change [4]?
**A.** 5.78%

**Q.** What about the aggregation suppression score [6] of the same molecule?
**A.** 0.0827

**Q.** With `N[C@@H]1C[C@H]1c1ccccc1` as the molecule, how does the survival [8] read?
**A.** 34.7 (inactive)

**Q.** And the remaining activity [12]?
**A.** 95.5% (inactive)

**Q.** For `Oc1ccc(Cl)cc1`, which inhibition [2] is on record?
**A.** -57%

**Q.** What about the rescue above control [3] of the same molecule?
**A.** 0.9

**Q.** What about the glutamate uptake change [4] of the same molecule?
**A.** 4.5%

**Q.** What about the inclusion score [5] of the same molecule?
**A.** 2

**Q.** And the aggregation suppression score [6]?
**A.** 0.223

**Q.** With `NC(=O)c1cc([N+](=O)[O-])cc([N+](=O)[O-])c1` as the molecule, how does the inhibition [2] read?
**A.** -15.4%

**Q.** And the rescue above control [3]?
**A.** -6.77

**Q.** What about the glutamate uptake change [4] of the same molecule?
**A.** -3.86%

**Q.** And the inclusion score [5]?
**A.** 2

**Q.** And the aggregation suppression score [6]?
**A.** 1.47

**Q.** For `Clc1ccc(CSC(Cn2ccnc2)c2ccc(Cl)cc2Cl)cc1` (stereo not drawn), which fluorescence slope change [1] is on record?
**A.** 21.9% (inactive)

**Q.** And the inhibition [2]?
**A.** 16.4%

**Q.** What about the rescue above control [3] of the same molecule?
**A.** 23

**Q.** What about the glutamate uptake change [4] of the same molecule?
**A.** 6.86%

**Q.** What about the aggregation suppression score [6] of the same molecule?
**A.** 0.000314

**Q.** And the survival [8]?
**A.** 7.67 (inactive)

**Q.** With `C[C@@H]1O[C@@H](O[C@H]2C[C@@H](O)[C@]3(CO)[C@H]4[C@H](O)C[C@]5(C)[C@@H](C6=CC(=O)OC6)CC[C@]5(O)[C@@H]4CC[C@]3(O)C2)[C@H](O)[C@H](O)[C@H]1O` as the molecule, how does the period change [7] read?
**A.** -0.18 h (inactive)

**Q.** What about the survival [8] of the same molecule?
**A.** 1.08 (inactive)

**Q.** What about the inhibition [9] of the same molecule?
**A.** -4% (inactive)

**Q.** And the fluorescence ratio (interference) [10]?
**A.** 1 (inactive)

**Q.** And the remaining activity [12]?
**A.** 109% (inactive)

**Q.** What about the outcome [11] of the same molecule?
**A.** inactive

**Q.** For `CC1=C2[C@H]3OC(=O)[C@@H](C)[C@@H]3CC[C@@]2(C)C=CC1=O`, which survival [8] is on record?
**A.** 2.25 (inactive)

**Q.** Which fluorescence slope change [1] does the source give for `O=c1oc2ccccc2c(O)c1Cc1c(O)c2ccccc2oc1=O` here?
**A.** -7.2% (inactive)

**Q.** What about the inhibition [2] of the same molecule?
**A.** 3.41%

**Q.** And the glutamate uptake change [4]?
**A.** -38%

**Q.** And the inclusion score [5]?
**A.** 1

**Q.** What about the aggregation suppression score [6] of the same molecule?
**A.** 1.26

**Q.** What about the survival [8] of the same molecule?
**A.** 4.42 (inactive)

**Q.** For `CC(=O)[O][Hg][c]1ccccc1`, which rescue above control [3] is on record?
**A.** 0

**Q.** What about the glutamate uptake change [4] of the same molecule?
**A.** -17.8%

**Q.** What about the aggregation suppression score [6] of the same molecule?
**A.** -0.131

**Q.** With `CC(=O)NC1CCSC1=O` (stereo not drawn) as the molecule, how does the survival [8] read?
**A.** 5.75 (inactive)

**Q.** Which fluorescence slope change [1] does the source give for `CNC(C)(C)Cc1ccccc1` here?
**A.** 29.7% (inactive)

**Q.** And the inhibition [2]?
**A.** -8.9%

**Q.** And the rescue above control [3]?
**A.** -1.26

**Q.** What about the glutamate uptake change [4] of the same molecule?
**A.** 3.05%

**Q.** And the inclusion score [5]?
**A.** 2

**Q.** And the aggregation suppression score [6]?
**A.** 1.35

**Q.** What about the survival [8] of the same molecule?
**A.** 4.83 (inactive)

**Q.** Which period change [7] does the source give for `COc1ccccc1N1CCNCC1` here?
**A.** 0.075 h (inactive)

**Q.** What about the inhibition [9] of the same molecule?
**A.** -4% (inactive)

**Q.** And the fluorescence ratio (interference) [10]?
**A.** 0.9 (inactive)

**Q.** What about the remaining activity [12] of the same molecule?
**A.** 96.8% (inactive)

**Q.** What about the outcome [11] of the same molecule?
**A.** inactive
